Whole data set: some 24,000 sequences, median “enrichment r” near 0.99, cut for the highest 2% near 3.7. For the sample, the highest values were picked, then their nearest neighbours and some sequences at random.

Consider 16 molecules from article PMC12136788.

First the molecules themselves.
B1: chr22:38201524:38201525:+_ENSG00000189060_ENST00000340857|hu_hu|FALSE|FALSE (ssRNA)
RNA: GGGAGUUCUACAGUCCGACGAUCCGCAGGGGCGGACGUGGAAUUCUCGGUCAUGGUGGCCUGUCUGGUCCGGCUGUUGAAGGCGCCUUCCAAAGGGCCAGCCCUCGUCGGAGGCUGAGCAAAGCCUGCCUCGGGAUCUGCUCCCAACAGAGGAUUGAGCAUCA
B2: chr16:17038481:17038482:+_ENSMUSG00000063358_ENSMUST00000069107|mus_mus|FALSE|FALSE (ssRNA)
RNA: GGGAGUUCUACAGUCCGACGAUCCUUGUCCUGACCAAUUUAAGAUCUGUAUCCUGGCUGGAAUCUAGCAGUCUCUUCAAAAAUGAGUUCUUUGAGCUUCUCCUUAGGUAAGUCGUCCAACUCCAUGUCAAACUUGAAUGGCGCCAACAGAGGAUUGAGCAUCA
B3: chr11:77336104:77336105:-_ENSG00000074201_ENST00000525064|hu_mus|hu_hu_hu_mus_False|48_108 (ssRNA)
RNA: GGGAGUUCUACAGUCCGACGAUCCUCGCACAUUGCAGUGAACAUCGCCUCCAAUGCUGACUUAUCACUGGGCACAAAUCGAAAUUCAGUAAUAGGUUCAACAUCAUCAUUGUCUUCCUCAUCUUCAUCAGAGAGAGGUUCUUUCAACAGAGGAUUGAGCAUCA
B4: 42454244_42454364_2548_CDS_ENSG00000166887_ENST00000318006|human|control|control (ssRNA)
RNA: GGGAGUUCUACAGUCCGACGAUCAUGGAGAAGGUUCUUGAGCACUUGAUUGAACCGUUUCUUUUGUGCAUUUUCUUCCAAGACCUUUUCCAGGAAGAUGCGUAUGUCAUUGAUCUGAGUGUUUGCUGGCAGAAGGUUGAGGGCCAACAGAGGAUUGAGCAUCA
B5: chr3:9412954:9412955:+_ENSG00000134077_ENST00000452837|hu_mus|hu_hu_hu_mus_False|1_78 (ssRNA)
RNA: GGGAGUUCUACAGUCCGACGAUCGGUUGAUAUCUCUUCUUUGAUGGCUGGAUUUUCAUAAUAAUCUAAGAUAUGUGAAUCUGAAGUGCUGCUGGCAUGCUUUUUCUUACCAUCUUUCUCAUCUGCUUUGUCUCCUUGUCCAUUCAACAGAGGAUUGAGCAUCA
B6: 32390341_32390461_6886_3pUTR_ENSMUSG00000053774_ENSMUST00000115151|mouse|control|control (ssRNA)
RNA: GGGAGUUCUACAGUCCGACGAUCACUUUAACCCAAGGAGGACCCAGAGGUUCAAGGUUAUGUUCAACUAACUACACAGUCACUGAAGAGGUCAGCCUGAUCCAGGACAACCAGGACUAGAUAAAGAAAACUUAUCUCAAAGAACAACAGAGGAUUGAGCAUCA
B7: chr7:141441981:141441982:+_ENSG00000106028_ENST00000265304|hu_mus|hu_hu_hu_mus_False|38_38 (ssRNA)
RNA: GGGAGUUCUACAGUCCGACGAUCCUCAUGUCUUACAAACUGACGAAAUACCUGUAACACAGGUCUUCGAAACAUGGCUUCUGUUUUUCUUACAACCAGUCUAAUCUGCUUUUCCUAAAGGAAAGAAAGAAAAGAGAAAAAUGACAACAGAGGAUUGAGCAUCA
B8: chr5:56189439:56189440:+_ENSG00000095015_ENST00000399503|hu_hu|FALSE|FALSE (ssRNA)
RNA: GGGAGUUCUACAGUCCGACGAUCAAAGACUGGAUGCUUCAGUAGCUCUCUUGAUGGAGGUCUGUCCUGAGGUUGAAGUUCUAAACAACGAAGAGCCACAUCUCGUAAACCAGGAGACAAAUGUGAAGGGAUCGAUGGAGCAGUCAACAGAGGAUUGAGCAUCA
B9: chr3:142455422:142455423:-_ENSMUSG00000004591_ENSMUST00000043812|mus_hu|FALSE|FALSE (ssRNA)
RNA: GGGAGUUCUACAGUCCGACGAUCGAAAAAACAAUAAAGUCAUAGAUUAGGAGAAAAAAAUAUAAAAUCAAACCAAACCAAAACAAACAAAAAACUACAGGCAAGUGGAAAGUCAUGGUUUGUAAAAAGACAACCCUAAAAGAGCAACAGAGGAUUGAGCAUCA
B10: chr4:148551591:148551592:-_ENSMUSG00000063077_ENSMUST00000060537|mus_hu|mus_mus_mus_hu_False|1_48 (ssRNA)
RNA: GGGAGUUCUACAGUCCGACGAUCACCUGACAAAAUUAAAUAUCCCUGUAAAUUAGACAAUAAGCAGCAGGCAACAAAGUCUUUGCUUUGAAAUAUGUGCCAGGAAAAGUCAUCUUGUUUUUAGAUCUCAAGAGACACAACCAUCAACAGAGGAUUGAGCAUCA
B11: chr14:52780626:52780627:-_ENSMUSG00000035726_ENSMUST00000046709|mus_mus|FALSE|FALSE (ssRNA)
RNA: GGGAGUUCUACAGUCCGACGAUCUGAGCACUGCACCACAUAUGGACUUGUAAGGAGGAAAAAAAAAAAAAAAAAAAAAAAAAAAACAGCCACGAGUGCCAGUGUUUGUCUUCUGAUGCAGCAAAAACAACCCCAGAAUGUGCACAACAGAGGAUUGAGCAUCA
B12: 54532081_54532201_669_3pUTR_ENSMUSG00000073678_ENSMUST00000097739|mouse|control|control (ssRNA)
RNA: GGGAGUUCUACAGUCCGACGAUCGACUGAGCAGAGACAUAAAGAAAGCAAAAGAAACACCACAGGGAAGGUUUCAACUGUAGUAACCAGACAUCUACACCAAAAAUGGAUUGUGCAAAACAACUGAUUUUUUUUUUUUUUUUACAACAGAGGAUUGAGCAUCA
B13: 2840810_2840930_7205_3pUTR_ENSG00000087266_ENST00000503393|human|control|control (ssRNA)
RNA: GGGAGUUCUACAGUCCGACGAUCUGAGACCCUGUCUCAGAAAAAAAAAAAAAGAAAAGAAAAAGAAAAAGACAACAAGUUAAAAAAUGGGCAAAAGAUGAUAGACACUUCACAGGAGACAAAAUCAAAAUGGUUAAUAAAAACCAACAGAGGAUUGAGCAUCA
B14: chr3:148802587:148802588:-_ENSG00000071794_ENST00000310053|hu_mus|FALSE|FALSE (ssRNA)
RNA: GGGAGUUCUACAGUCCGACGAUCUCCAACAACUUGUCCUCUCAUAGUUCCAAAUAAAACCAAAUCUUGCUCUUCAUCACUCGUUAGGAAGUCAUCUGGAGGAAUAAUGUCUUGGAAUUCAAAAUGUGGCAAGAAAGUUGAGUACAACAGAGGAUUGAGCAUCA
B15: 110765750_110770449_1192_CDS_ENSG00000174437_ENST00000539276|human|control|control (ssRNA)
RNA: GGGAGUUCUACAGUCCGACGAUCCUCAUUAAGGGAACAAGUAUCACCUUCCACUCUGUCCAGAAUGAACAUCCUGCAGACUGACAUCUGGUUUGUUGUAAGUGUACCAGUCUUGUCUGAGCAGAUAACAGAAGUACAACCAAGCAACAGAGGAUUGAGCAUCA
B16: chr1:33860009:33860010:-_ENSMUSG00000042197_ENSMUST00000044455|mus_mus|motif|central (ssRNA)
RNA: GGGAGUUCUACAGUCCGACGAUCGCUGGAGAUAUCCCAAGGAACUGACGAGCUCUCACUUGGCCUAGAAUGAUGAAAUCGGAAACAACUCCUGGACUGCAGAUCACGUAUGACUCGGGACAUCUCAGCCACUUGUGUCUGGAGCAACAGAGGAUUGAGCAUCA

The assay deals with T1, UNK ZnF1-3 (human, UniProt Q9C0B0 31-174).
T1 sequence: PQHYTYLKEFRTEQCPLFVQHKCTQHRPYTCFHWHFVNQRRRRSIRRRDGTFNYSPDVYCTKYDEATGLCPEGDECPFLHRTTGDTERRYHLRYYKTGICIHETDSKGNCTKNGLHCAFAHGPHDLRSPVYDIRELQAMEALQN
Kind of assay: nsRBNS (natural sequence RNA bind-n-seq); RBNS binding buffer (assumed for nsRBNS): 25 mM Tris pH 7.5, 150 mM KCl, 3 mM MgCl2, 0.01% Triton X-100, 500 ug/ml BSA, 20 U/ml SUPERase-In, 4 C; UNK is unkempt and MSI1 is Musashi-1; names of the RNAs are library labels; protein concentration not given here; high values mean tight binding.
In turn, B1 gave a binding signal of 0.944 enrichment R. The same measure for B2: 0.719 enrichment R. The value for B3 was 0.872 enrichment R. The molecule B4 came in with a binding signal of 1.14 enrichment R.

In turn, B5 gave a binding signal of 0.44 enrichment R. In turn, B6 showed a binding signal of 1.33 enrichment R. The value for B7 was 0.817 enrichment R. The same measure for B8: 1.08 enrichment R; for B9: 3.8 enrichment R; for B10: 1.29 enrichment R.

In turn, B11 gave a binding signal of 12.8 enrichment R. The same measure for B12: 4.75 enrichment R; for B13: 8.04 enrichment R; for B14: 1.23 enrichment R. The same measure for B15: 0.886 enrichment R; for B16: 0.781 enrichment R.
